Where “and” joins values, the source holds several entries; their conditions need not be identical. Equal values may be shown once. Records with an inconclusive call do not appear. Entries that show only a call come without a potency. Calls of active or inactive are those of the source. Unless noted, the call rests on the fitted dose curve; in most records, active means well fitted curve in the direction sought with a large enough effect; inconclusive means small, poorly fitted or top-dose-only effect, or another doubt; inactive means no such curve, though single readings can be large; an effect the other way counts as inactive or inconclusive. Where a SMILES comes first, the peptide text is derived from it. The star is where a group is joined. Hexanoyl = CCCCCC(=O)*
What was measured:
[1] = biological target: Calcium and integrin-binding protein 1 (Homo sapiens) (UniProt Q99828); test: Primary qHTS for Identification of Calcium Integrin Binding Protein 1 (CIB1) Competitor (AID 1508620); settings: CIB1-GST / FITC-alphaIIb peptide fluorescence polarization; series mostly up to 57.7 µM;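 further: GST tagged CIB1 binding a fluorescein labelled alphaIIb integrin peptide tracer; top concentration of the series differs between compounds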
Sequence of Calcium and integrin-binding protein 1 (Homo sapiens) (Q99828 whole entry, looked up): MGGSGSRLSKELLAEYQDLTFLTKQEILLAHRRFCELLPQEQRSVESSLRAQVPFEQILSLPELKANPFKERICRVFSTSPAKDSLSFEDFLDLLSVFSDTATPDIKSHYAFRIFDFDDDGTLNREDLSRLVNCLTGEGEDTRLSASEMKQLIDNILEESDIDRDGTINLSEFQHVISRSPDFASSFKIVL
Summary of the method: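 Fluorescence polarization competition: CIB1-GST (1 uM final) preincubated with compound 15 min at room temperature, then FITC-labeled alphaIIb peptide (100 nM final) added for another 15 min. Polarization read at Ex 480/Em 540.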

[2] = biological target: Cytochrome P450 2D6 (Homo sapiens) (UniProt P10635); test: Cytochrome P450 family 2 subfamily D member 6 (CYP2D6) small molecule antagonists: luciferase biochemical (cell-free) qHTS assay (AID 1645840; active means well fitted curve in the direction sought with a large enough effect in the repeat runs; an effect the other way counts as inactive or inconclusive; further: nearly all actives have a fitted effect of over 55% in size; further: potency means the concentration at half of the fitted maximal effect); settings: P450-Glo CYP2D6 enzyme, luciferin luminescence, 1 h; series mostly up to 57.4 µM
Sequence of Cytochrome P450 2D6 (Homo sapiens) (P10635 whole entry, looked up): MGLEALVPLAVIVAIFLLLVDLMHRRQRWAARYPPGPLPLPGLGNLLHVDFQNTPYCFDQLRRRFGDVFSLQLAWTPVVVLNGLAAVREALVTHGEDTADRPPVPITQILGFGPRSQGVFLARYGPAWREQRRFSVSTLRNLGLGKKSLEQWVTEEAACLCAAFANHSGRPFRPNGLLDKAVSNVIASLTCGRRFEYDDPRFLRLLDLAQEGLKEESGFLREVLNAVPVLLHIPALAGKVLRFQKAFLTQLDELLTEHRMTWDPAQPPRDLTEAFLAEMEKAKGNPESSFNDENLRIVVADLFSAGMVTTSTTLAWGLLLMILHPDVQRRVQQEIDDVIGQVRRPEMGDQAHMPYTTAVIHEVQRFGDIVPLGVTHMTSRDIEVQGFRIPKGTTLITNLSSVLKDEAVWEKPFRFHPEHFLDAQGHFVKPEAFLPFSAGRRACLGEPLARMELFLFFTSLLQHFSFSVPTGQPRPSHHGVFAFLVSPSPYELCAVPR
Summary of the method: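 P450-Glo luminescent screen: recombinant CYP2D6 enzyme–proluciferin substrate mix preincubated with compound 10 min at room temperature, then NADPH regeneration added for 1 h at room temperature. Detection reagent added for 20 min; luciferin light read as relative luminescence units.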

[3] = Primary qHTS for inhibitors of nuclear receptor binding SET domain protein 2 (NSD2) in an isogenic RCH-ACV NSD2 p.E1099K mutant (9B) (AID 1645876); settings: RCH-ACV NSD2 E1099K (9B) viability, CellTiter-Glo, 72 h; series mostly up to 44.9 µM; further: nearly all actives have a fitted effect of over 70% in size; further: potency means the concentration at half of the fitted maximal effect
[4] = Primary qHTS for inhibitors of nuclear receptor binding SET domain protein 2 (NSD2) in an RCH-ACV wild type WT cells (2C) (AID 1645877); settings: RCH-ACV (leukaemia line) NSD2 WT (2C) viability, CellTiter-Glo, 72 h; series mostly up to 44.9 µM; further: nearly all actives have a fitted effect of over 70% in size; further: potency means the concentration at half of the fitted maximal effect
[5] = biological target: Cytochrome P450 2C9 (Homo sapiens) (UniProt P11712); test: Cytochrome P450 family 2 subfamily C member 9 (CYP2C9) small molecule antagonists: luciferase biochemical (cell-free) qHTS assay (AID 1645842; active means well fitted curve in the direction sought with a large enough effect in the repeat runs; an effect the other way counts as inactive or inconclusive; further: nearly all actives have a fitted effect of over 55% in size; further: potency means the concentration at half of the fitted maximal effect); settings: P450-Glo CYP2C9 enzyme assay, luciferin luminescence; series mostly up to 57.4 µM
Sequence of Cytochrome P450 2C9 (Homo sapiens) (P11712 whole entry, looked up): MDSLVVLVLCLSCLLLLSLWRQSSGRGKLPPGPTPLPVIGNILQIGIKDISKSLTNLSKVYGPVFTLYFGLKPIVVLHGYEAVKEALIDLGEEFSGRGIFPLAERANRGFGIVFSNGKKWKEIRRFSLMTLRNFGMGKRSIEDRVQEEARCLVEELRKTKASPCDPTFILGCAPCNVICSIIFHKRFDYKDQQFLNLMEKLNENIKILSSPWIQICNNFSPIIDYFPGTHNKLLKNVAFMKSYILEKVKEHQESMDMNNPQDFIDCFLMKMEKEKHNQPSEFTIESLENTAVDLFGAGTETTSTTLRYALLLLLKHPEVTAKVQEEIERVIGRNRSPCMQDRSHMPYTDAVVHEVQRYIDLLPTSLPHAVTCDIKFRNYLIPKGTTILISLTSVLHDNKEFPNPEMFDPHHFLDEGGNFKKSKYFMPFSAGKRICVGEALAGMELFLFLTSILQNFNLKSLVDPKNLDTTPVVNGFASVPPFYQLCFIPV
Summary of the method: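 Luminescence, after 20 min with luciferin detection reagent, reflected CYP2C9 turnover during a 1 h NADPH-driven reaction at 37C. Enzyme-substrate mix contained 0.4% bovine serum albumin and was preincubated with compound 10 min at room temperature.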

[6] = biological target: Cytochrome P450 3A4 (Homo sapiens) (UniProt P08684); test: Cytochrome P450 family 3 subfamily A member 4 (CYP3A4) small molecule antagonists: luciferase qHTS assay (AID 1645841; active means well fitted curve in the direction sought with a large enough effect in the repeat runs; an effect the other way counts as inactive or inconclusive; further: nearly all actives have a fitted effect of over 45% in size; further: potency means the concentration at half of the fitted maximal effect); settings: P450-Glo CYP3A4 enzyme assay, luciferin luminescence; series mostly up to 57.4 µM
Sequence of Cytochrome P450 3A4 (Homo sapiens) (P08684 whole entry, looked up): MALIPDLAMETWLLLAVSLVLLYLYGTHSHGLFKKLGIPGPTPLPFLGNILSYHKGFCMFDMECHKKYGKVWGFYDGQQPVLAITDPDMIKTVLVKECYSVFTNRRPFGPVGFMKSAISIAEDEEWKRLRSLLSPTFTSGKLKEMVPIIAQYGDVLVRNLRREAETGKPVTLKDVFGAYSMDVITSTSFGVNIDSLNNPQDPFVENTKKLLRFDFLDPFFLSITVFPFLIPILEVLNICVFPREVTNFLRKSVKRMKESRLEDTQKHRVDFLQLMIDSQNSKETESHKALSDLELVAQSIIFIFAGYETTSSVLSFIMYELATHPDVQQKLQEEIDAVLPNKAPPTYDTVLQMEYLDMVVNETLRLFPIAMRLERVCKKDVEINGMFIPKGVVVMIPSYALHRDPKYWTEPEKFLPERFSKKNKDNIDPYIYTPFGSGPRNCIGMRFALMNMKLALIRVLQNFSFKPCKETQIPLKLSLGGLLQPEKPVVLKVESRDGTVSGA
Summary of the method: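 P450-Glo CYP3A4 enzyme with proluciferin substrate was preincubated with DMSO-dissolved compounds for 10 min at room temperature. NADPH regeneration solution started a 1 h reaction. Detection reagent stopped it, and luminescence was read after 20 min.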

Row | Compound | Potency [1] | Potency [2] | Potency [3] | Potency [4] | Potency [5] | Potency [6]
1 | FC(F)(F)Oc1ccc(-c2ccc3nnc(C(F)(F)F)n3c2)cc1 | inactive | inactive | inactive | inactive | – | –
2 | CCOc1ccc(-c2nn3ncccc3c2-c2ccc(S(C)(=O)=O)cc2)cc1 | inactive | – | – | – | 4.77 µM (active) | –
3 | Cc1ncc(NC(=O)c2ccc(CN3CCN(C)CC3)c(C(F)(F)F)c2)cc1Nc1nccc(-c2cccnc2)n1 | inactive | 10.7 µM (active) | 7.28 µM (active) and 5.9 µM (active) | 8.17 µM (active) and 5.9 µM (active) | – | –
4 | Cc1cc(CNC(=O)c2cc(C(=O)NCc3ccc(F)c(C)c3)ncn2)ccc1F | inactive | inactive | inactive | inactive | inactive | –
5 | CCOC(=O)CSc1nc2c(sc3ccccc32)c(=O)n1CCCN1CCCC1 | inactive | 0.849 µM (active) | inactive | inactive | – | –
6 | COc1cc2nc(=NC(=O)c3cccnc3)n3c(c2cc1OC)NCC3 | inactive | inactive | 4.59 µM (active) | 5.15 µM (active) | – | –
7 | CCCN(CCN1CCN(c2ccccc2OC)CC1)C1CCc2ncsc2C1 (stereo not given) | inactive | 1.9 µM (active) | inactive | inactive | – | –
8 | Cc1[nH]c2ccccc2c1CC(=O)N[C@@H](Cc1ccccc1)C(=O)N(C)c1ccccc1 | inactive | 16.9 µM (active) | – | inactive | 9.52 µM (active) | –
9 | CC(=O)N[C@H](Cc1c[nH]c2ccccc12)C(=O)OCc1cc(C(F)(F)F)cc(C(F)(F)F)c1 | inactive | 19 µM (active) | inactive | inactive | – | –
10 | CCc1nn(CCO)c(CC)c1Oc1cc(C#N)cc(C#N)c1 | inactive | inactive | inactive | inactive | – | –
11 | FC(F)(F)c1nnc2c(Sc3ccccc3)nc3ccc(Cl)cc3n12 | inactive | inactive | 4.09 µM (active) | 3.65 µM (active) | – | –
12 | Cc1nc2ccccc2c(-c2ccc3c4c(ccnc24)CCO3)c1[C@H](OC(C)(C)C)C(=O)O | inactive | inactive | inactive | inactive | – | –
13 | COc1cnc(-n2cnc(C)n2)c2[nH]cc(C(=O)C(=O)N3CCN(C(=O)c4ccccc4)CC3)c12 | inactive | inactive | inactive | inactive | – | –
14 | CCCCCC(=O)N1CCC[C@H]1C(=O)N[C@@H](Cc1ccc(O)cc1)C(=O)OC (Hexanoyl-Pro-Tyr-OMe) | inactive | inactive | inactive | inactive | – | –
15 | CC(CNS(=O)(=O)C(C)C)c1ccc(-c2ccc(C#N)cc2)cc1 (stereo not given) | inactive | inactive | – | 8.17 µM (active) | inactive | –
16 | Oc1ccc(CC2NCCc3cc(O)c(O)cc32)cc1 (stereo not given) | inactive | inactive | inactive | inactive | inactive | –
17 | CCCCS(=O)(=O)NC(Cc1ccc(OCCCCC2CCNCC2)cc1)C(=O)O (stereo not given) | inactive | inactive | inactive | inactive | – | –
18 | Cc1cc(OCCN2CCOCC2)nn1-c1ccc2ccccc2c1 | inactive | 5.35 µM (active) | inactive | – | – | –
19 | NC[C@H]1CCC[C@@H](CNC(=O)[C@@H](Cc2c[nH]c3ccccc23)NC(=O)N2CCC3(C=Cc4ccccc43)CC2)C1 | inactive | – | – | – | 1.86 µM (active) | –
20 | O=C(Nc1ccccc1)Nc1ccc(-c2ccc(C(=O)C3CCCC3C(=O)O)cc2)cc1 (stereo not given) | inactive | inactive | inactive | inactive | 16.9 µM (active) | –
21 | CCNC(=O)C1CC(F)(c2ccc(CN3CCCC3)c(F)c2)C1 (stereo not given) | inactive | – | inactive | – | inactive | inactive
22 | Cc1ccc(-c2c(-c3nn(C)c4ncnc(N5CCC(N6CCCCC6)C5)c34)cnn2C)cc1 (stereo not given) | inactive | – | inactive | inactive | 19 µM (active) | 0.12 µM (active)
23 | CCOC(=O)COc1ccc2c(c1)C[C@@H](NC[C@H](O)c1cccc(Cl)c1)CC2 | inactive | 0.756 µM (active) | inactive | inactive | 16.9 µM (active) | –
24 | Fc1ccc(-c2c3cccc(C(F)(F)F)c3nn2Cc2ccc(F)cc2Cl)cc1 | inactive | inactive | inactive | inactive | – | –
25 | CCCCNc1nc(N)c2[nH]c(=O)n(Cc3ccc(OCCN(C)C)nc3)c2n1 | inactive | inactive | inactive | inactive | – | –
26 | COc1ccc(N2CCN(CCCNC(=O)Cn3c(=O)c4cccn4c4c(C)ccnc43)CC2)cc1 | inactive | inactive | inactive | inactive | – | –
27 | O=C(NC1Cc2ccccc2N(C[C@@H](O)CO)C1=O)c1cc2cc(Cl)sc2[nH]1 (stereo not given in full) | inactive | – | – | – | 21.3 µM (active) | –
28 | COc1ccccc1Oc1c(NS(=O)(=O)c2ccc(C)cn2)nc(-c2ccncc2)nc1OC | inactive | inactive | inactive | inactive | – | –

Source: PubChem BioAssay (NCATS)
